Only some compounds are listed: those with a hit (about 5.4% of all), similar ones and a draw of the others.
rCAG binder – binds r(CAG) RNA repeats | r(CAG) RNA repeat, TO-PRO-1 dye displacement fluorescence | inhibition, % at 3 µM | actives 1.3% (n = 370,000) | AID 651821;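 active = inhibition above the plate cutoff, the mean of all test compounds on that plate plus 3 SD, cut at about 35% in these data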;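 note: 0% = DMSO alone and 100% = 100 µM mitoxantrone as full dye displacement; higher means more dye released from RNA so lower well fluorescence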
PHOSPHO1 inh – inhibitors of human PHOSPHO1 phosphatase; Q8TCT1; recombinant PHOSPHO1, absorbance phosphatase assay; inhibition, % at 13.3 µM; actives 1.1% (n = 290,000); AID 1565; in the data active = inhibition above about 60%
aDG glyco act – increases alpha dystroglycan glycosylation | Pro5-aDG cells, alpha-DG glycosylation AlphaScreen (IIH6); 0% Pro5, 100% B10-LARGE cell signal | activation, % at 10 µM | AID 624168 | actives 0.22% (n = 360,000);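 active = activation of at least 8% versus controls, or a plate z-score of at least 8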;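 note: Pro5 are CHO cells carrying HIG-tagged alpha-DG that lacks glycosylation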
ALR H2O2 inh – human ALR oxidase inhibition via reduced H2O2; P55789; purified ALR, DTT oxidation, H2O2 HRP-luminol luminescence; inhibition, % (concentration not given with the values); actives 3.8% (n = 290,000);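 active = mean replicate inhibition above about 79%, with every replicate also reaching it, limit read from the data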
Target sequence (P55789 whole entry, looked up): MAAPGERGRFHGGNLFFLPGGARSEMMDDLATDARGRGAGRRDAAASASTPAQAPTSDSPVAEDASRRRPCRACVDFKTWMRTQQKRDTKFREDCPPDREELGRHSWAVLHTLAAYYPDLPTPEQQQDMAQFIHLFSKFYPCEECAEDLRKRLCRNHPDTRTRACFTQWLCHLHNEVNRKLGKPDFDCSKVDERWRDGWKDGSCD
A3A deaminase – inhibitors of human APOBEC3A DNA deaminase. P31941. recombinant A3A, FAM/TAMRA ssDNA deamination fluorescence. inhibition, % at 20 µM. actives 0.41% (n = 330,000). AID 493011;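 active = at least 40% inhibition at 20 µM here, with at most 30% in a related deaminase screen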;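 note: plate controls were A3A with DMSO for no effect and wells lacking A3A enzyme for full effect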
Target sequence (P31941 whole entry, looked up): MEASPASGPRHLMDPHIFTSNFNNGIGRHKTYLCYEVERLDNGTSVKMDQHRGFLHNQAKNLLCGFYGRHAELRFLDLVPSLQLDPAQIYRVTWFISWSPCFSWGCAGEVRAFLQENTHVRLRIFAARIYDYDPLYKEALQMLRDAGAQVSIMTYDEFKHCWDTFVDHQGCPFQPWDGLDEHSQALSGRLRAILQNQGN
A3G deaminase – APOBEC3G (human) deaminase inhibition; actives 0.28% (n = 330,000); inhibition, % at 20 µM; AID 493012; Q9HC16; recombinant A3G, ssDNA deamination FAM/TAMRA fluorescence;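 active = inhibition of at least 40% at 20 µM, with no more than 30% in the related APOBEC3A deaminase screen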;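 note: plate controls were DMSO wells with A3G for no effect and wells lacking A3G enzyme for full effect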
Active calls of the source: *; x = no result given.

SMILES | rCAG binder | PHOSPHO1 inh | aDG glyco act | ALR H2O2 inh | A3A deaminase | A3G deaminase
Nc1c(C(=O)NCC2CCCO2)sc(=S)n1-c1ccccc1 (centres undefined) | -1 | 41 | 0 | 85* | -1 | -1
CCOc1ccc(NC(=O)CSCc2cnn(-c3ccccc3)c2-n2cccc2)cc1 | -6 | 3 | 0 | 99* | -3 | -10
CSc1nsc(/C=C/Nc2ccc(C(=O)O)cc2)c1C#N | 46* | 32 | 0 | -32 | -3 | -5
CC1=NN(c2ccccc2)C(=O)C1(C)C | 0 | 57 | 0 | 0 | -2 | -2
CCOC(=O)COc1ccc(Br)cc1/C=C/c1[nH]c(=O)[nH]c(=O)c1[N+](=O)[O-] | 77* | 20 | 0 | 97* | 2 | -4
C[C@@H](CO)NC(=O)c1[nH]cnc1C(=O)Nc1ccccc1 | 0 | x | x | x | x | x
CCCCCCCCN1C(=O)[C@@H](CC(=O)NCC23CC4CC(CC(C4)C2)C3)C[C@@]2(C(=O)OC)C1=C[C@H](C1CCCC1)O[C@@H]2C | 4 | x | x | x | x | x
CCN(CC)c1ccc(N=C2C(=O)Nc3ccccc32)cc1 | 12 | 28 | 0 | 94* | -5 | 2
S=C(NCCN1CCOCC1)Nc1ccc(Nc2ccccc2)cc1 | -3 | 41 | 0 | 99* | -5 | -3
O=C(CSc1ncc(-c2ccc(F)cc2)[nH]1)Nc1cccc(O)c1 | 2 | -32 | 0 | 99* | -5 | -8
CC(=O)NN1C(=O)/C(=C\c2ccc(O)cc2)SC1=S | -39 | 28 | 0 | 99* | -3 | -7
COC(=O)[C@H](C(C)C)N1Cc2nnn(Cc3ccccc3)c2-c2cc(F)ccc2S1(=O)=O | -1 | x | x | x | x | x
O=C(O)CCn1cc(/C=C2/NC(=S)N(c3ccccc3)C2=O)c(-c2ccccc2)n1 | 8 | -2 | 0 | 97* | -2 | -4
COC(=O)[C@]12C[C@H](CC(=O)NCCc3ccccc3OC)C(=O)N(CCc3ccc(OC)c(OC)c3)C1=C[C@H](COCc1ccccc1)O[C@@H]2C | 3 | x | x | x | x | x
Cc1[nH]n(-c2ccccc2)c(=O)c1-c1ccccc1 | 6 | -4 | 0 | 70 | 0 | 0
CCOC(=O)c1ccc(Nc2nc(N3CCOCC3)nc(N3CCOCC3)n2)cc1 | -2 | 55 | 0 | -23 | -3 | -6
Cc1ccc2c(c1)N(CCC(=O)NCc1ccco1)C(=O)CO2 | -4 | 19 | 0 | -7 | -1 | -6
Cc1nc(NCc2ccco2)c2c(C)c(C)sc2n1 | -1 | 29 | 0 | 97* | 0 | -5
Cc1cccc(Nc2c(-c3ccc(N4CCOCC4)cc3)nc3ncccn23)c1 | 6 | -11 | 0 | 95* | -2 | -10
COc1ccccc1-c1nn2c(-c3ccco3)nnc2s1 | 12 | 9 | 0 | 3 | 8 | 11
COc1ccc2cc(C(=O)C3CCCN(Cc4cnc(N5CCOCC5)s4)C3)ccc2c1 (centres undefined) | -5 | 60* | 0 | -34 | 3 | -6
COc1ccc(-n2c(CNC(=O)c3cc(OC)c(OC)c(OC)c3)n[nH]c2=S)cc1 | 4 | -83 | 0 | 93* | 1 | 22
CN=c1sc(C(=O)Nc2ccccc2)c(C)n1C | -2 | -1 | 0 | -4 | -4 | 14
O=C(C1CCC1)n1ccc2ccc(-c3ccc4ccn(Cc5ccccc5)c4c3)cc21 | 6 | x | x | x | x | x
C/C(=N\Nc1cccc2cccnc12)c1ccccn1 | 2 | 12 | 1 | 90* | 2 | 1
SMILES | rCAG binder | PHOSPHO1 inh | aDG glyco act | ALR H2O2 inh | A3A deaminase | A3G deaminase
O=C(c1cn2ccccc2n1)N1CCCC(Nc2ccc(F)c(F)c2)C1 (centres undefined) | 8 | 5 | 0 | 2 | -2 | -4
COc1cc(C(c2nnnn2C(C)(C)C)N2CCN(c3nc4ccccc4s3)CC2)ccc1O (centres undefined) | -1 | 61* | 1 | 6 | 1 | -3
COc1ccccc1CNCC(=O)Nc1ccc(N2CCOCC2)cc1 | 0 | -1 | 0 | 99* | -1 | -1
COc1ccccc1-c1n[nH]c(=S)n1Cc1ccccc1 | 2 | -37 | 0 | 86* | 4 | 30
C[C@@H]1CN([C@H](C)CO)S(=O)(=O)c2ccc(Br)cc2O[C@H]1CN(C)CC1CCOCC1 | 1 | x | x | x | x | x
CCOc1cc(/C=N/Nc2ncnc(Cl)c2N)ccc1O | 1 | 6 | 0 | 99* | 5 | -1
COc1ccc(OC)c(CN(CC(C)C)S(=O)(=O)c2ccccc2Br)c1 | 5 | x | x | x | x | x
Cc1noc(NS(=O)(=O)c2ccc(NC(=O)/C=C/c3ccc(C(C)C)cc3)cc2)c1C | 85* | x | 0 | 14 | -1 | -2
COc1ccc(Nc2nc(N)nc(CN3CCN(c4ccc(F)cc4)CC3)n2)cc1 | -3 | -22 | 0 | 99* | 1 | 2
NC(=S)Nc1nc2ccccc2[nH]c1=O | 4 | 66* | x | 2 | 7 | -1
Nc1n[nH]c(C2CCCCC2)n1 | 1 | 34 | 0 | 10 | 6 | 5
CC(=O)Nc1ccc(/C=N\NC(=O)c2cccc(S(=O)(=O)N(C)C)c2)cc1 | 2 | x | x | x | x | x
CCOc1ccccc1N1CSC2=C(C#N)C(c3c(OC)ccc4ccccc34)CC(=O)N2C1 (centres undefined) | 25 | 92* | 0 | -6 | -2 | 25
COc1ccccc1NC(=O)CSc1nnc(-c2ccc(NC(C)=O)cc2)n1C | -4 | 106* | 0 | -6 | 21 | 0
c1coc(-c2cnc3ccccc3n2)c1 | 12 | x | 0 | x | x | x
CCc1ccc(-c2nc(CN3CCC(C(=O)NCCN(CC)c4ccccc4)CC3)c(C)o2)cc1 | 2 | 31 | 0 | 99* | -4 | -7
O=C(CSc1ccccn1)Nc1ccc2c(c1)C(=O)c1ccccc1C2=O | 10 | -25 | 0 | -7 | x | x
COc1ccc(C(=O)CSc2nccn2C)cc1 | -4 | 6 | 0 | 99* | 2 | -4
O=C(CCl)Nc1ccc(S(=O)(=O)Nc2nccs2)cc1 | 6 | 23 | 0 | -6 | 3 | -7
Cc1cccc(NC(=O)CN2C(=O)N/C(=C/c3ccc(C)o3)C2=O)c1 | 32 | -9 | 0 | 0 | x | x
O=C(NC1CCCCN(Cc2cccc(F)c2)C1=O)c1cccc(F)c1 (centres undefined) | -3 | x | x | x | x | x
O=C1NC(Cc2ccc(O)cc2)c2nc3cc(F)c(F)cc3c(=O)n2-c2ncccc21 (centres undefined) | 5 | x | 0 | x | x | x
CCOc1cc(/C=N\n2nnnc2N)ccc1O | 0 | 24 | 0 | 99* | -3 | -7
O=C(CN1CCN(c2ccc(O)cc2)CC1)N(C1CC1)C1CCS(=O)(=O)C1 (centres undefined) | 3 | x | 0 | 99* | 0 | 1
Cc1c(OCC(=O)NC(Cc2ccc(Cl)cc2)C(=O)O)ccc2c3c(c(=O)oc12)CCCC3 (centres undefined) | 7 | 23 | 0 | 98* | -2 | 25
N#C/C(=C/c1ccc(O)c(O)c1)c1nc2ccccc2[nH]1 | 5 | 11 | 0 | 90* | -11 | -26
